target: AgAbp1; test: SPOT peptide array binding signal intensity (averaged, normalized) (arbitrary units (background-subtracted, floor 0; scale differs between SH3 domains)); higher = stronger binding of the SH3 domain to the peptide
Description: (§1)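 GST-tagged SH3 domains from S. cerevisiae (Sc), A. gossypii (Ag), C. albicans (Ca) and S. pombe (Sp) were incubated at 10 ug/ml overnight at 4 C on cellulose SPOT membranes carrying 292 synthetic 15-mer peptides mined from the S. cerevisiae proteome (cysteines replaced by serines). Binding was detected with anti-GST antibody, HRP secondary and chemiluminescence, quantified with Genespotter, and reported as normalized spot intensities averaged over biological replicates.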

Binder	SPOT peptide array binding signal intensity
LKRITSPPLPPRADS	20.5

target: AgBbc1; test: as above
Description: as §1

Binder	SPOT peptide array binding signal intensity
LKRITSPPLPPRADS	427

target: AgBem1-D1; test: as above
Description: as §1

Binder	SPOT peptide array binding signal intensity
LKRITSPPLPPRADS	59

target: AgBzz1-D1; test: as above
Description: as §1

Binder	SPOT peptide array binding signal intensity
LKRITSPPLPPRADS	87.5

target: AgBzz1-D2; test: as above
Description: as §1

Binder	SPOT peptide array binding signal intensity
LKRITSPPLPPRADS	82

target: AgCyk3; test: as above
Description: as §1

Binder	SPOT peptide array binding signal intensity
LKRITSPPLPPRADS	1

target: AgFus1; test: as above
Description: as §1

Binder	SPOT peptide array binding signal intensity
LKRITSPPLPPRADS	2

target: AgHof1; test: as above
Description: as §1

Binder	SPOT peptide array binding signal intensity
LKRITSPPLPPRADS	678

target: AgHse1; test: as above
Description: as §1

Binder	SPOT peptide array binding signal intensity
LKRITSPPLPPRADS	49

target: AgLsb1; test: as above
Description: as §1

Binder	SPOT peptide array binding signal intensity
LKRITSPPLPPRADS	1010

target: AgLsb4; test: as above
Description: as §1

Binder	SPOT peptide array binding signal intensity
LKRITSPPLPPRADS	5100

target: AgMyo5; test: as above
Description: as §1

Binder	SPOT peptide array binding signal intensity
LKRITSPPLPPRADS	3.25

target: AgNbp2; test: as above
Description: as §1

Binder	SPOT peptide array binding signal intensity
LKRITSPPLPPRADS	22

target: AgRvs167; test: as above
Description: as §1

Binder	SPOT peptide array binding signal intensity
LKRITSPPLPPRADS	1890

target: AgSho1; test: as above
Description: as §1

Binder	SPOT peptide array binding signal intensity
LKRITSPPLPPRADS	4

target: AgSla1-D1-D2; test: as above
Description: as §1

Binder	SPOT peptide array binding signal intensity
LKRITSPPLPPRADS	≤ 0

target: AgSla1-D3; test: as above
Description: as §1

Binder	SPOT peptide array binding signal intensity
LKRITSPPLPPRADS	4.75

target: CaAbp1-D1; test: as above
Description: as §1

Binder	SPOT peptide array binding signal intensity
LKRITSPPLPPRADS	134

target: CaAbp1-D2; test: as above
Description: as §1

Binder	SPOT peptide array binding signal intensity
LKRITSPPLPPRADS	96

target: CaBbc1; test: as above
Description: as §1

Binder	SPOT peptide array binding signal intensity
LKRITSPPLPPRADS	1010

target: CaBem1-D1; test: as above
Description: as §1

Binder	SPOT peptide array binding signal intensity
LKRITSPPLPPRADS	24.5

target: CaBzz1-D1; test: as above
Description: as §1

Binder	SPOT peptide array binding signal intensity
LKRITSPPLPPRADS	1940

target: CaBzz1-D2; test: as above
Description: as §1

Binder	SPOT peptide array binding signal intensity
LKRITSPPLPPRADS	423

target: CaCyk3; test: as above
Description: as §1

Binder	SPOT peptide array binding signal intensity
LKRITSPPLPPRADS	25.5

target: CaFus1; test: as above
Description: as §1

Binder	SPOT peptide array binding signal intensity
LKRITSPPLPPRADS	99.5

target: CaHof1; test: as above
Description: as §1

Binder	SPOT peptide array binding signal intensity
LKRITSPPLPPRADS	4.25

target: CaHse1; test: as above
Description: as §1

Binder	SPOT peptide array binding signal intensity
LKRITSPPLPPRADS	124

target: CaLsb1; test: as above
Description: as §1

Binder	SPOT peptide array binding signal intensity
LKRITSPPLPPRADS	1.5

target: CaLsb4; test: as above
Description: as §1

Binder	SPOT peptide array binding signal intensity
LKRITSPPLPPRADS	6040

target: CaMyo5; test: as above
Description: as §1

Binder	SPOT peptide array binding signal intensity
LKRITSPPLPPRADS	2.5

target: CaNbp2; test: as above
Description: as §1

Binder	SPOT peptide array binding signal intensity
LKRITSPPLPPRADS	47

target: CaRvs167; test: as above
Description: as §1

Binder	SPOT peptide array binding signal intensity
LKRITSPPLPPRADS	2070

target: CaRvs167-3; test: as above
Description: as §1

Binder	SPOT peptide array binding signal intensity
LKRITSPPLPPRADS	9.5

target: CaSho1; test: as above
Description: as §1

Binder	SPOT peptide array binding signal intensity
LKRITSPPLPPRADS	9.5

target: CaSla1-D1-D2; test: as above
Description: as §1

Binder	SPOT peptide array binding signal intensity
LKRITSPPLPPRADS	244

target: CaSla1-D3; test: as above
Description: as §1

Binder	SPOT peptide array binding signal intensity
LKRITSPPLPPRADS	2

target: ScAbp1; test: as above
Description: as §1

Binder	SPOT peptide array binding signal intensity
LKRITSPPLPPRADS	16.5

target: ScBbc1; test: as above
Description: as §1

Binder	SPOT peptide array binding signal intensity
LKRITSPPLPPRADS	35.2

target: ScBem1-D1; test: as above
Description: as §1

Binder	SPOT peptide array binding signal intensity
LKRITSPPLPPRADS	10

target: ScBzz1-D1; test: as above
Description: as §1

Binder	SPOT peptide array binding signal intensity
LKRITSPPLPPRADS	56

target: ScBzz1-D2; test: as above
Description: as §1

Binder	SPOT peptide array binding signal intensity
LKRITSPPLPPRADS	18

target: ScCyk3; test: as above
Description: as §1

Binder	SPOT peptide array binding signal intensity
LKRITSPPLPPRADS	2

target: ScFus1; test: as above
Description: as §1

Binder	SPOT peptide array binding signal intensity
LKRITSPPLPPRADS	1

target: ScHof1; test: as above
Description: as §1

Binder	SPOT peptide array binding signal intensity
LKRITSPPLPPRADS	234

target: ScHse1; test: as above
Description: as §1

Binder	SPOT peptide array binding signal intensity
LKRITSPPLPPRADS	91.5

target: ScLsb1; test: as above
Description: as §1

Binder	SPOT peptide array binding signal intensity
LKRITSPPLPPRADS	661

target: ScLsb2; test: as above
Description: as §1

Binder	SPOT peptide array binding signal intensity
LKRITSPPLPPRADS	1120

target: ScLsb3; test: as above
Description: as §1

Binder	SPOT peptide array binding signal intensity
LKRITSPPLPPRADS	7910

target: ScLsb4; test: as above
Description: as §1

Binder	SPOT peptide array binding signal intensity
LKRITSPPLPPRADS	5640

target: ScMyo3; test: as above
Description: as §1

Binder	SPOT peptide array binding signal intensity
LKRITSPPLPPRADS	24

target: ScMyo5; test: as above
Description: as §1

Binder	SPOT peptide array binding signal intensity
LKRITSPPLPPRADS	≤ 0

target: ScNbp2; test: as above
Description: as §1

Binder	SPOT peptide array binding signal intensity
LKRITSPPLPPRADS	77.5

target: ScPex13; test: as above
Description: as §1

Binder	SPOT peptide array binding signal intensity
LKRITSPPLPPRADS	2230

target: ScRvs167; test: as above
Description: as §1

Binder	SPOT peptide array binding signal intensity
LKRITSPPLPPRADS	3220

target: ScSho1; test: as above
Description: as §1

Binder	SPOT peptide array binding signal intensity
LKRITSPPLPPRADS	270

target: ScSla1-D1-D2; test: as above
Description: as §1

Binder	SPOT peptide array binding signal intensity
LKRITSPPLPPRADS	492

target: ScSla1-D3; test: as above
Description: as §1

Binder	SPOT peptide array binding signal intensity
LKRITSPPLPPRADS	36.2

target: SpAbp1-D1; test: as above
Description: as §1

Binder	SPOT peptide array binding signal intensity
LKRITSPPLPPRADS	118

target: SpBbc1; test: as above
Description: as §1

Binder	SPOT peptide array binding signal intensity
LKRITSPPLPPRADS	3

target: SpBzz1-D1; test: as above
Description: as §1

Binder	SPOT peptide array binding signal intensity
LKRITSPPLPPRADS	1080

target: SpBzz1-D2; test: as above
Description: as §1

Binder	SPOT peptide array binding signal intensity
LKRITSPPLPPRADS	1.75

target: SpCyk3; test: as above
Description: as §1

Binder	SPOT peptide array binding signal intensity
LKRITSPPLPPRADS	3

target: SpHof1; test: as above
Description: as §1

Binder	SPOT peptide array binding signal intensity
LKRITSPPLPPRADS	168

target: SpHof1-2; test: as above
Description: as §1

Binder	SPOT peptide array binding signal intensity
LKRITSPPLPPRADS	17.2

target: SpHof1-3; test: as above
Description: as §1

Binder	SPOT peptide array binding signal intensity
LKRITSPPLPPRADS	140

target: SpHse1; test: as above
Description: as §1

Binder	SPOT peptide array binding signal intensity
LKRITSPPLPPRADS	47.5

target: SpLsb1; test: as above
Description: as §1

Binder	SPOT peptide array binding signal intensity
LKRITSPPLPPRADS	1600

target: SpLsb4; test: as above
Description: as §1

Binder	SPOT peptide array binding signal intensity
LKRITSPPLPPRADS	4790

target: SpMyo1; test: as above
Description: as §1

Binder	SPOT peptide array binding signal intensity
LKRITSPPLPPRADS	102

target: SpNbp2; test: as above
Description: as §1

Binder	SPOT peptide array binding signal intensity
LKRITSPPLPPRADS	≤ 0

target: SpPex13; test: as above
Description: as §1

Binder	SPOT peptide array binding signal intensity
LKRITSPPLPPRADS	≤ 0

target: SpRvs167; test: as above
Description: as §1

Binder	SPOT peptide array binding signal intensity
LKRITSPPLPPRADS	3150

target: SpSla1-D1-D2; test: as above
Description: as §1

Binder	SPOT peptide array binding signal intensity
LKRITSPPLPPRADS	1

target: SpSla1-D3; test: as above
Description: as §1

Binder	SPOT peptide array binding signal intensity
LKRITSPPLPPRADS	1.5

— the supplement of paper PMC4466140
